This note sets out measurements from PubChem BioAssay (EPA / NIEHS).

A short description of experiment [1]: BSK_hDFCGF_SRB: Viability Assessment in the BioMAP Diversity Plus: hDFCGF Assay (AID 2283061).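 Also: cells exposed to compound for 24 h before the read.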 Particulars: primary human foreskin fibroblasts. The procedure, abridged: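 Human foreskin fibroblasts in 96-well plates were treated 24 h. Total protein was measured by 0.1% SRB staining after 10% TCA fixation, read at 560 nm. Data were fitted bidirectionally against DMSO.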

Read-out in experiment [2]: TIMP metallopeptidase inhibitor 1 (TIMP1), TIMP1 (gene 7076)
The experiment in a line: BSK_hDFCGF_TIMP1: BioMAP Diversity Plus: hDFCGF Assay for TIMP metallopeptidase inhibitor 1 (TIMP1) Biomarker Activity (AID 2283062). The settings on record: primary human foreskin fibroblasts; actives raise or lower the signal. Summed up: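 Human foreskin fibroblast primary cultures dosed for 24 h; secreted/surface TIMP-1 quantified by ELISA. Bidirectional curve fitting against DMSO baseline; cytotoxicity tracked in parallel cultures by SRB total-protein staining.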

Read-out in experiment [3]: Monokine induced gamma interferon (MIG), CXCL9 (gene 4283)
The experiment in a line: BSK_hDFCGF_MIG: BioMAP Diversity Plus: hDFCGF Assay for Monokine induced gamma interferon (MIG) Biomarker Activity (AID 2283063). The settings on record: primary human foreskin fibroblasts; actives raise or lower the signal. The procedure, abridged:
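MIG/CXCL9 measured by ELISA 24 h after dosing primary human skin fibroblasts. Activity fitted in both directions against DMSO controls. Cytotoxicity was checked in parallel cultures by SRB staining read at 560 nm.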

Read-out in experiment [4]: Matrix Metallopeptidase 1 (MMP1), MMP1 (gene 4312)
The experiment in a line: BSK_hDFCGF_MMP1: BioMAP Diversity Plus: hDFCGF Assay for Matrix Metallopeptidase 1 (MMP1) Biomarker Activity (AID 2283064). The settings on record: primary human foreskin fibroblasts; actives raise or lower the signal. The procedure, abridged:
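ELISA read-out of MMP1 from human foreskin fibroblasts (primary skin cells), 24 h post-dose. Gain or loss of signal was fitted bidirectionally versus DMSO negative control; cytotoxicity was checked by SRB in parallel cultures.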

Read-out in experiment [5]: Intercellular Adhesion Molecule 1 (ICAM1), ICAM1 (gene 3383)
The experiment in a line: BSK_KF3CT_ICAM1: BioMAP Diversity Plus: KF3CT Assay for Intercellular Adhesion Molecule 1 (ICAM1) Biomarker Activity (AID 2283067). The settings on record: primary human keratinocytes with fibroblasts; actives raise or lower the signal. The procedure, abridged: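 Human keratinocyte–foreskin fibroblast co-culture was treated for 24 h. Cell-surface ICAM-1 was quantified by ELISA, fitted bidirectionally relative to DMSO. Cytotoxicity was checked in parallel cultures by SRB total-protein staining.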

Read-out in experiment [6]: Interferon-gamma inducible Protein 10 (IP10), CXCL10 (gene 3627)
The experiment in a line: BSK_KF3CT_IP10: BioMAP Diversity Plus: KF3CT Assay for Interferon-gamma inducible Protein 10 (IP10) Biomarker Activity (AID 2283068). The settings on record: primary human keratinocytes with fibroblasts; actives raise or lower the signal. Summed up: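 KF3CT co-culture (keratinocytes + foreskin fibroblasts), 24 h compound, IP-10 by ELISA; bidirectional fit vs DMSO baseline.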

A short description of experiment [7]: BSK_KF3CT_SRB: Viability Assessment in the BioMAP Diversity Plus: KF3CT Assay (AID 2283069).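 Also: read 24 h after compound addition.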 The settings on record: primary human keratinocytes with fibroblasts. The procedure, abridged:
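SRB read-out at 560 nm (0.1% stain, TCA-fixed cells) gauges overt cytotoxicity in a human skin keratinocyte–fibroblast co-culture 24 h post-dosing. Signal change was fitted bidirectionally relative to DMSO control.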

Read-out in experiment [8]: Interleukin-1 alpha (IL1a), IL1A (gene 3552)
The experiment in a line: BSK_KF3CT_IL1a: BioMAP Diversity Plus: KF3CT Assay for Interleukin-1 alpha (IL1a) Biomarker Activity (AID 2283070). The settings on record: primary human keratinocytes with fibroblasts; actives raise or lower the signal. Summed up:
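Primary skin co-culture (keratinocytes, foreskin fibroblasts), 24 h exposure; ELISA for IL-1a; bidirectional curve fit vs DMSO.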

Read-out in experiment [9]: TIMP metallopeptidase inhibitor 2 (TIMP2), TIMP2 (gene 7077)
The experiment in a line: BSK_KF3CT_TIMP2: BioMAP Diversity Plus: KF3CT Assay for TIMP metallopeptidase inhibitor 2 (TIMP2) Biomarker Activity (AID 2283071). Particulars: primary human keratinocytes with fibroblasts; actives raise or lower the signal. The procedure, abridged:
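TIMP-2 measured by ELISA at 24 h in human keratinocyte/fibroblast primary co-cultures exposed to chemicals. Both increases and decreases were fitted against DMSO. Parallel cultures were stained with SRB for total protein as an overt-cytotoxicity check.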

Read-out in experiment [10]: Transforming growth factor beta 1 (TGFb1), TGFB1 (gene 7040)
The experiment in a line: BSK_KF3CT_TGFb1: BioMAP Diversity Plus: KF3CT Assay for Transforming growth factor beta 1 (TGFb1) Biomarker Activity (AID 2283072). The settings on record: primary human keratinocytes with fibroblasts; actives raise or lower the signal. Summed up: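 ELISA quantifies TGF-b1 at 24 h post-dose in a primary human skin co-culture of keratinocytes and fibroblasts, with gain or loss judged against DMSO. Parallel SRB total-protein staining flags overt cytotoxicity.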

Read-out in experiment [11]: C-C motif chemokine 2 (Homo sapiens) (UniProt P13500)
The experiment in a line: BSK_KF3CT_MCP1: BioMAP Diversity Plus: KF3CT Assay for Monocyte Chemoattractant Protein 1 (MCP1/CCL2) Biomarker Activity (AID 2283073). Particulars: primary human keratinocytes with fibroblasts; actives raise or lower the signal. Summed up: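 Human keratinocyte–foreskin fibroblast co-culture; MCP-1 measured by ELISA 24 h after dosing. Bidirectional fit vs DMSO; cytotoxicity tracked by SRB total protein in parallel cultures.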

Read-out in experiment [12]: Matrix Metallopeptidase 9 (MMP9), MMP9 (gene 4318)
The experiment in a line: BSK_KF3CT_MMP9: BioMAP Diversity Plus: KF3CT Assay for Matrix Metallopeptidase 9 (MMP9) Biomarker Activity (AID 2283074). Particulars: primary human keratinocytes with fibroblasts; actives raise or lower the signal. The procedure, abridged: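 ELISA read-out of MMP-9 at 24 h post-dosing in a co-culture of human skin keratinocytes and foreskin fibroblasts. Gain or loss of signal was fitted in both directions against DMSO.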

Read-out in experiment [13]: urokinase plasminogen activator (uPA), PLAU (gene 5328)
The experiment in a line: BSK_KF3CT_uPA: BioMAP Diversity Plus: KF3CT Assay for urokinase plasminogen activator (uPA) Biomarker Activity (AID 2283075). The settings on record: primary human keratinocytes with fibroblasts; actives raise or lower the signal. Summed up:
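Skin co-culture (keratinocytes + foreskin fibroblasts), human primary; 24 h post-dose; uPA by ELISA; gain/loss fit vs DMSO baseline.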

Read-out in another experiment: CD40, CD40 (gene 958)
The experiment in a line: BSK_LPS_CD40: BioMAP Diversity Plus: LPS Assay for CD40 Biomarker Activity (AID 2283076). The settings on record: primary human HUVEC with PBMC; actives raise or lower the signal. The procedure, abridged:
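HUVEC plus PBMC co-culture stimulated with LPS; CD40 quantified by ELISA 24 h after compound dosing. Fitting was bidirectional relative to DMSO. SRB staining of parallel cultures flagged overt cytotoxicity.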

Read-out in experiment [14]: E-selectin (Homo sapiens) (UniProt P16581)
The experiment in a line: BSK_LPS_Eselectin: BioMAP Diversity Plus: LPS Assay for Eselectin Biomarker Activity (AID 2283077). The settings on record: primary human HUVEC with PBMC; actives raise or lower the signal. The procedure, abridged:
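Human umbilical vein endothelial cells co-cultured with PBMC under LPS stimulation; cell-surface E-selectin measured by ELISA 24 h after dosing. Change in either direction versus DMSO, with SRB total-protein staining in parallel cultures for cytotoxicity.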

Read-out in experiment [15]: Interleukin-8 (IL8), CXCL8 (gene 3576)
The experiment in a line: BSK_LPS_IL8: BioMAP Diversity Plus: LPS Assay for Interleukin-8 (IL8) Biomarker Activity (AID 2283078). The settings on record: primary human HUVEC with PBMC; actives raise or lower the signal. The procedure, abridged:
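Human umbilical vein endothelial cells co-cultured with PBMC, LPS-stimulated, exposed to compound for 24 h. IL-8 quantified by ELISA; fitted in both directions against DMSO, with SRB total-protein staining of parallel cultures for cytotoxicity.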

Experiment [16] is described as follows: BSK_LPS_SRB: Viability Assessment in the BioMAP Diversity Plus: LPS Assay (AID 2283079).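 Also: total protein by sulforhodamine B absorbance as a cytotoxicity measure; measured one day after compound addition.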 Particulars: primary human HUVEC with PBMC. Summed up: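 Co-culture of human umbilical vein endothelial cells and PBMC, read 24 h after dosing. Total protein by 0.1% SRB staining after 10% TCA fixation, absorbance at 560 nm; bidirectional fit against DMSO.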
Read-out in experiment [17]: Interleukin-1 alpha (IL1a), IL1A (gene 3552)
The experiment in a line: BSK_LPS_IL1a: BioMAP Diversity Plus: LPS Assay for Interleukin-1 alpha (IL1a) Biomarker Activity (AID 2283080). Particulars: primary human HUVEC with PBMC; actives raise or lower the signal. The procedure, abridged:
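Human umbilical vein endothelial cells co-cultured with PBMC and stimulated with LPS; IL-1a measured by ELISA 24 h after dosing. Bidirectional fitting against DMSO; cytotoxicity checked by SRB staining in parallel cultures.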

Read-out in experiment [18]: Plasminogen activator inhibitor-1 (PAI1), SERPINE1 (gene 5054)
The experiment in a line: BSK_hDFCGF_PAI1: BioMAP Diversity Plus: hDFCGF Assay for Plasminogen activator inhibitor-1 (PAI1) Biomarker Activity (AID 2283066). The settings on record: primary human foreskin fibroblasts; actives raise or lower the signal. The procedure, abridged: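 PAI-1 levels in human dermal foreskin fibroblasts were quantified by ELISA 24 h after dosing, with gain or loss analysed against DMSO. Overt cytotoxicity was checked by sulforhodamine B total-protein staining in parallel cultures.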

One may read the AC50 as the concentration giving half of the maximal activity seen.

Activity calls are given as the source filed them. The calls were made as follows: active = hit-call score of the fitted dose curve at least 0.9, where 1 is the maximum; inactive = score below 0.9.

Sequence of E-selectin (Homo sapiens) (P16581 whole entry, looked up): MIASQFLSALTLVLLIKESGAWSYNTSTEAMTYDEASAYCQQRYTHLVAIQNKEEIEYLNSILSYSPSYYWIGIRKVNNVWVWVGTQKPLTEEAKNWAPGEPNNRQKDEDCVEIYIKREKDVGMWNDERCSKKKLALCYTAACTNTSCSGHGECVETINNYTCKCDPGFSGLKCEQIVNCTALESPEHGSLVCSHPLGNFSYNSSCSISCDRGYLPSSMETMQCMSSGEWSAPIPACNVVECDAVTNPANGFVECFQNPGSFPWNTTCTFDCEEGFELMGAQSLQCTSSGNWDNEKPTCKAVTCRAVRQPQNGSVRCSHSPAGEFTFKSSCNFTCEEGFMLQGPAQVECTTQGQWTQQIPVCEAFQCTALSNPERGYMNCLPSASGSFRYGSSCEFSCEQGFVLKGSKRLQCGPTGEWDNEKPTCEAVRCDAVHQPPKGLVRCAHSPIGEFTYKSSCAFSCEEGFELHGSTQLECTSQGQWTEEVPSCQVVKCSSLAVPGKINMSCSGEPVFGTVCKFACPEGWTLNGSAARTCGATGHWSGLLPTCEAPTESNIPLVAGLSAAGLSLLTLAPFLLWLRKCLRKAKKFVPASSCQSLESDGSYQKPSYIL

With `O=C(O)CCCCC(=O)O`, the outcome in experiment [1], in experiment [2], in [3], in experiment [4], in experiment [5] and in [6] was inactive. For the same molecule, the outcome in [7], in [8], in experiment [9], in experiment [10], in [11] and in experiment [12] was inactive. The outcome in [13] is “inactive”; in the experiment with CD40, CD40 (gene 958) it was “inactive”; in experiment [14], “inactive”; in experiment [15], “inactive”; in experiment [16], “inactive”; in [17] it was “inactive”.

Take `COc1ccc(S(=O)(=O)N2C(=O)[C@@](c3ccccc3OC)(N3C[C@H](O)C[C@H]3C(=O)N(C)C)c3cc(Cl)ccc32)c(OC)c1`: the results for the half-maximal activity concentration (AC50) in experiment [1], in experiment [4] and in experiment [15] were 26.5 µM (active), 4.5 µM (active) and 7.03 µM (active), respectively. The outcome in [2], in experiment [3], in [18], in experiment [5], in [6] and in experiment [8] was inactive. Moreover, the result in experiment [9], in experiment [10], in experiment [11], in experiment [12], in experiment [13] and in experiment [14] was inactive. The result in [16] and in [17] was inactive.

In the case of `CNC(=O)[C@H]1O[C@@H](n2cnc3c(NCc4cc(Cl)ccc4OCc4cc(C)no4)ncnc32)[C@H](O)[C@@H]1N`, the outcome in experiment [1], in [2], in experiment [3], in experiment [4], in [5] and in [6] was inactive. For the same molecule, the outcome in experiment [7] is “inactive”; in experiment [8], “inactive”; in experiment [11] it was “inactive”; in [12], “inactive”; in [13], “inactive”; in the experiment with CD40, CD40 (gene 958) it was “inactive”. Further, the result in experiment [14], in experiment [15], in [16] and in experiment [17] was inactive.

Take `C=CCOC(=O)c1ccccc1C(=O)OCC=C`: the outcome in experiment [1], in experiment [2], in experiment [3], in experiment [4], in experiment [5] and in experiment [6] was inactive. For the same molecule, the result in [7], in experiment [8], in experiment [10], in experiment [11], in [12] and in experiment [13] was inactive. Also, the outcome with CD40, CD40 (gene 958) was “inactive”; in [14], “inactive”; in [15], “inactive”; in [16] it was “inactive”; in [17], “inactive”.

Turning to `Cc1cccc(C)c1O`, the result in experiment [1], in [2], in [3], in experiment [4], in experiment [5] and in experiment [6] was inactive. For the same molecule, the outcome in [7], in [8], in experiment [9], in [11], in [12] and in experiment [13] was inactive. Also, the outcome in experiment [14], in experiment [15], in experiment [16] and in [17] was inactive.

Consider `CCCCCCCCCCC`, for which the outcome in [1], in experiment [2], in [3], in experiment [4], in experiment [5] and in experiment [6] was inactive. The outcome in [8], in experiment [9], in experiment [10], in [11], in [12] and in experiment [13] was inactive. Besides, the outcome in [14], in experiment [15], in experiment [16] and in experiment [17] was inactive.

With `Cc1ccc(Cl)cc1`, the outcome in experiment [1], in experiment [2], in [3], in experiment [4], in experiment [18] and in experiment [5] was inactive. The outcome in [6], in [8], in [9], in [11], in experiment [12] and in [13] was inactive. For the same molecule, the outcome is “inactive” with CD40, CD40 (gene 958); “inactive” in experiment [14]; “inactive” in experiment [15]; “inactive” in experiment [16]; “inactive” in experiment [17].
